Experimental data: PubChem BioAssay AID1259420 (Broad Institute, 2018)
The whole screen tested about 1,000 compounds, of which about 250 (25%) were called active. Roughly 31% stayed inconclusive and do not appear here. A selection follows. Results with a measured potency or affinity are listed apart. Unmarked numbers belong to inactive results. How the calls were made is not given here.

Experiment: compound activity on host-cell Toxoplasma growth – dose response (AID 1259420);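 further: host cells were HeLa; final incubation lasted 72 hours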
Conditions: Toxoplasma gondii growth in host cells, no IFN-gamma

Question: Which max activity (at 19.5 µM unless noted) does the source give for `C[C@H]1[C@H](NC(=O)/C(=N\OC(C)(C)C(=O)O)c2csc(N)n2)C(=O)N1S(=O)(=O)O` here?
Answer: -8.75% [at 1.35 µM]

Question: Which max activity (at 0.6 µM) does the source give for `CCS(=O)(=O)N1CC(=O)N2[C@H](CO)[C@@H](c3ccc(-c4cccc(F)c4)cc3)[C@@H]2C1` here?
Answer: 7.66%

Question: And the max activity (at 1.2 µM)?
Answer: -9.75%

Question: With `CCc1cnc(N2[C@@H](C#N)[C@@H](c3ccc(C4=CCCCC4)cc3)[C@@H]2CO)s1` as the compound, how does the max activity (at 19.5 µM unless noted) read?
Answer: -7.27%

Question: With `CCS(=O)(=O)N1[C@H](CO)[C@@H](c2ccc(C#Cc3ccccc3F)cc2)[C@@H]1C#N` as the compound, how does the max activity (at 19.5 µM unless noted) read?
Answer: 10.1% [at 2.35 µM]

Question: With `CCc1cnc(N2[C@H](C#N)[C@@H](c3ccc(C#Cc4ccccc4F)cc3)[C@H]2CO)s1` as the compound, how does the max activity (at 10 µM) read?
Answer: 8.24%

Question: And the max activity (at 19.5 µM)?
Answer: 32.4%

Question: For `OC[C@@H]1[C@@H](c2ccc(C#Cc3ccccc3F)cc2)[C@H]2CN(CC3CCOCC3)CCCCN12`, which max activity (at 19.5 µM unless noted) is on record?
Answer: 24.4%

Question: For `OC[C@H]1[C@H](c2ccc(C#Cc3ccccc3F)cc2)[C@H]2CN(CC3CCOCC3)CCCCN21`, which max activity (at 19.5 µM unless noted) is on record?
Answer: 7.1% [at 0.16 µM]

Question: Which max activity (at 19.5 µM unless noted) does the source give for `CCC(=O)N1CC(=O)N2[C@@H](CO)[C@@H](c3ccc(C#CCC(C)C)cc3)[C@@H]2C1` here?
Answer: 8.67% [at 0.3 µM]

Question: Which max activity (at 19.5 µM unless noted) does the source give for `O=C(NC1CCCCC1)N1C[C@@H]2N[C@H](C1)C2c1ccc(-c2ccc(F)cc2)cc1` (some centres undefined) here?
Answer: 22.3% [at 10 µM]

Question: Which max activity (at 19.5 µM unless noted) does the source give for `COC[C@@H]1CN(CC2CC2)C[C@@]12CCN(CCc1ccccc1)C2` here?
Answer: 18.3%

Question: For `N#Cc1cccc(-c2ccc3c(c2)[C@@H]2[C@@H](CCN2C(=O)c2ccccc2F)[C@@H](CO)N3)c1`, which max activity (at 19.5 µM unless noted) is on record?
Answer: -14.2% [at 1.2 µM]

Question: With `Cc1ccccc1S(=O)(=O)N1CCCCN2[C@H](CO)[C@H](c3ccc(C#CCN(C)C)cc3)[C@H]2C1` as the compound, how does the max activity (at 19.5 µM unless noted) read?
Answer: 8.8%

Question: Which max activity (at 19.5 µM unless noted) does the source give for `CCN1CC(C(=O)O)CN2CCN(C(=O)c3ccncc3F)CC2C1` (centres undefined) here?
Answer: -9.96% [at 1.2 µM]

Question: Which max activity (at 19.5 µM unless noted) does the source give for `CC[C@H](C(=O)N1CCCC[C@H]1C(=O)O[C@H](CCc1ccc(OC)c(OC)c1)c1cccc(OCC(=O)NCCNC(=O)COc2cccc([C@@H](CCc3ccc(OC)c(OC)c3)OC(=O)[C@@H]3CCCCN3C(=O)[C@@H](CC)c3cc(OC)c(OC)c(OC)c3)c2)c1)c1cc(OC)c(OC)c(OC)c1` here?
Answer: -10.8% [at 5 µM]

Question: Which max activity (at 19.5 µM unless noted) does the source give for `C1=CC[C@H]2CN(c3ncnc4[nH]ccc34)C[C@H]2C1` here?
Answer: 15.7% [at 10 µM]

Question: With `CCN1CCn2c(-c3cccc(F)c3)cnc2C12CCN(c1ncccn1)CC2` as the compound, how does the max activity (at 19.5 µM unless noted) read?
Answer: -16.6% [at 2.6 µM]

Question: For `FC(F)(F)C1CN(c2cc(-c3ccccc3)nc3ccccc23)CCO1` (centres undefined), which max activity (at 19.5 µM unless noted) is on record?
Answer: -8.74% [at 1.2 µM]
